Sampled rows, rich in hits. Any-hit rate of the full collection: about 27%.
CYP2C9 inhib: human CYP2C9 inhibition; CYP2C9 Supersomes, luciferin-H conversion, luminescence; inhibition, % at 5 µM; 96,000 tested, 20% active; AID 777;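 active = blocking of liver enzyme CYP2C9 beyond about 50% at 5 µM, limit read from the data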
CYP2C19 activ: activators of human cytochrome P450 2C19. recombinant CYP2C19, luciferin-H EGE luminescence; hits give high values; 0 = fully inhibited enzyme, 1 = untreated enzyme. activation factor at 5 µM. 96,000 tested, under 10 active. AID 1025;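 active = activation factor of at least 2 at 5 µM in the primary screen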;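 note: 0 = wells with 2.5 mM tranylcypromine and 1 = vehicle-only wells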
Target sequence (P33261 whole entry, looked up): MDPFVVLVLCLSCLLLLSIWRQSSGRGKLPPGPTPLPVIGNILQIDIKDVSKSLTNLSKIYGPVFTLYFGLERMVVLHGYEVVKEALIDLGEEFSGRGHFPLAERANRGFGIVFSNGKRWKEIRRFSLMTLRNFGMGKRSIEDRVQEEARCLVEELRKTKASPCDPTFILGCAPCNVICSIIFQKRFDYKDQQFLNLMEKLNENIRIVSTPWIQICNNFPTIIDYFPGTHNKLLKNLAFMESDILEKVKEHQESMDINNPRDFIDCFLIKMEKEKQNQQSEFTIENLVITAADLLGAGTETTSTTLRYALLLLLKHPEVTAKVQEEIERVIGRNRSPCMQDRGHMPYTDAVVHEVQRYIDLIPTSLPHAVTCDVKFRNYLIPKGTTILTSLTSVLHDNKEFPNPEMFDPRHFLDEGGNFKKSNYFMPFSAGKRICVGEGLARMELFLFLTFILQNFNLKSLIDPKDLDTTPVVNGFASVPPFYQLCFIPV
CYP2C19 inhib: human CYP2C19 inhibition; CYP2C19 Supersomes, luciferin-H EGE luminescence, 30 min; inhibition, % at 5 µM; 96,000 tested, 21% active; AID 778;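 active = CYP2C19 inhibition above a set limit at 5 µM in the primary screen, cut at about 50% in these data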;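 note: plate controls were negative control wells for no effect and 2.5 mM tranylcypromine positive control for full effect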
CYP2C9 act: increases human cytochrome P450 2C9 activity; P11712; activation factor at 5 µM; recombinant CYP2C9, luciferin-H conversion, luminescence; hits give high values; factor 1 = untreated enzyme, 0 = blocked; 96,000 tested, 1.4% active;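 active = activation factor of 2 or more for CYP2C9 at a 5 µM dose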;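 note: 0 = sulfaphenazole-blocked wells and 1 = vehicle-only wells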
EphB4 ephrin blk: antagonists of human EphB4-ephrin-B2 interaction; 97,000 tested, 0.15% active; EphB4 LBD / TNYL-RAW-Alexa532 peptide, fluorescence polarization; inhibition, % at 7 µM; AID 720; P54760;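 active = inhibition above the screen-wide mean inhibition plus 3 SD, cut at about 15% in these data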;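 note: 0% = DMSO wells and 100% = excess unlabeled TNYL-RAW peptide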
Numbers without * were called inactive; · = no result shown.

SMILES	CYP2C9 inhib	CYP2C19 activ	CYP2C19 inhib	CYP2C9 act	EphB4 ephrin blk
CCOC(=O)C1=C(N)n2c(s/c(=C\c3ccco3)c2=O)=C(C(=O)OCC)C1c1ccco1 (stereo not given)	36	0.9	10	0.6	-3
CCCCNC(=O)C1CCN(S(=O)(=O)c2c(C)noc2/C=C\c2ccc(OC)cc2)CC1	36	1	4	0.6	-8
O=C1c2sc3nc4n(c(=O)c3c2CCC1Br)CCCCC4 (stereo not given)	26	0.8	16	0.7	-8
COc1ccccc1NC(=O)NCCN1C(=O)C2C3C=CC(C3)C2C1=O (stereo not given)	3	0.3	66*	1	-9
N#CCSCC(=O)Nc1ccccc1	-12	1	-1	1.1	6
CCOC(=O)C1CCN(C(=O)COc2ccc(Cl)cc2Cl)CC1	-40	0.2	80*	1.4	11
Oc1c(Cl)cc(Cl)c2c1NCCC2	-2	0.6	39	1	6
O=c1[nH]c2cccnc2n1Cc1ccccc1	94*	0.5	51*	0.1	11
COc1ccccc1NC(=O)CSc1nc2nc(C)cc(C)c2c(=O)[nH]1	52*	0.9	14	0.5	-10
COc1cc(C(=O)Nc2nc3ccccc3s2)ccc1OCc1c(C)noc1C	45	1	2	0.6	4
O=C(NCc1nc2ccccc2[nH]1)c1cc2ccccc2oc1=O	32	0.8	21	0.7	-2
CC(=O)c1c(NCCc2ccccc2)cc(C)oc1=O	33	0.4	57*	0.7	-3
Fc1ccc(CSc2nc3ccccc3[nH]2)cc1	56*	0.1	93*	0.4	-2
CCN(CC)CC(=O)Nc1c(C)cc(C(C)(C)C)cc1C	-14	0.7	26	1.1	6
CC(=O)N1CCN(C(=O)CC2OC(=O)c3ccccc32)CC1 (stereo not given)	13	0.8	17	0.9	-9
CCOC(=O)c1[nH]c(C)c(C(=O)Nc2cc(Cl)ccc2C)c1C	-104	1	-1	2*	·
COc1cccc(N(CC(=O)Nc2ccccc2C)S(C)(=O)=O)c1	17	0.4	63*	0.8	0
COC(=O)C1=C(N)Oc2cc(C)n(CCc3ccccc3)c(=O)c2C1c1cccnc1 (stereo not given)	85*	0.1	92*	0.1	7
C=CCOc1ccc2ccccc2c1CNc1ncn[nH]1	62*	0.2	84*	0.4	2
CC(C)OCCCNC(=O)CCc1nc(-c2ccccc2)no1	3	0.8	21	1	·
Cc1cccc(N(CC(=O)NCCC2=CCCCC2)S(C)(=O)=O)c1C	95*	0.4	56*	0	6
CCCCOc1ccc(S(=O)(=O)N2CCCCCC2)cc1	94*	0.1	93*	0.1	4
COc1ccc(C2C3=C(CCCC3=O)Nc3c(-c4ccccc4)c(C)nn32)cc1 (stereo not given)	35	0.3	71*	0.6	2
Cc1cc(C)c(C(=O)CSC2=NC(N)=C(C#N)C3(CCCCC3)C2C(N)=O)cc1C (stereo not given)	7	0.6	41	0.9	-4
Oc1ccccc1Nc1nc(NCC2CCCO2)c2ccccc2n1 (stereo not given)	42	0.9	10	0.6	-1
SMILES	CYP2C9 inhib	CYP2C19 activ	CYP2C19 inhib	CYP2C9 act	EphB4 ephrin blk
CCOC(=O)c1cnc(-n2nc(C)cc2C)nc1Nc1ccccc1OC	5	1.1	-5	1	-1
CCOC(=O)c1ccc(CNC(=O)c2cc(C(C)(C)C)oc2C)o1	76*	0.1	90*	0.2	-2
Cc1oc(-c2ccc(Cl)cc2)nc1CS(=O)CC(=O)NCCCN(C)C1CCCCC1 (stereo not given)	0	1.1	-8	1	-1
Cc1ccccc1NC(=O)C1CC(=O)N(c2ccc3c4c(cccc24)CC3)C1 (stereo not given)	55*	0.9	10	0.4	0
CCCC(=O)O[C@H]1C[C@@H](C)N(C(=O)c2ccccc2)c2ccc(C)cc21	63*	0.4	58*	0.4	3
COCCn1c(C(C)C)nc2oc3ccccc3c(=O)c2c1=O	15	0.8	16	0.9	-5
CCn1c(=O)c([N+](=O)[O-])c(NCCc2ccccc2)c2ccccc21	-10	0.7	32	1.1	4
CC(C)(C)NC(=O)CN(C(=O)CS(=O)CC(=O)Nc1ccc(F)cc1)c1ccc(F)c(Cl)c1 (stereo not given)	89*	0.6	36	0.1	4
CCOC(=O)c1cc(-c2ccc(C#N)cc2)nc2c1c(C)nn2CCC#N	52*	0.9	11	0.5	-2
CCN(CC)S(=O)(=O)c1ccc(C(=O)Nc2c3c(nn2C(C)(C)C)CS(=O)(=O)C3)cc1	76*	1	-3	0.2	7
COC(=O)c1cc(Br)c(=O)n(Cc2ccc3c(c2)OCO3)c1	80*	0.1	87*	0.2	5
CCCOc1ccc(C(=O)NNC(=S)NC(=O)c2cc(-c3ccc(Cl)cc3)nc3ccccc23)cc1	50*	0.9	8	0.5	3
Cc1onc(-c2ccccc2Cl)c1C(=O)N1CCCc2ccccc21	16	0.3	68*	0.8	-2
CC(C)NC(=O)N(O)C1N(Cc2ccc3c(c2)OCO3)C(=S)SC1(C)C (stereo not given)	94*	0	98*	0.1	-6
COc1ccc2[nH]c3ccccc3c2c1	3	0.5	55*	1	-2
COc1ccc(S(=O)(=O)Nc2ccccc2C(F)(F)F)cc1	21	0.2	78*	0.8	-2
OCCN1CCN(c2nc(NCc3ccco3)c3ccccc3n2)CC1	·	·	·	·	-7
O=C(O)C1CCC(CNCc2cccnc2)CC1 (stereo not given)	·	·	·	·	1
CC(=O)Oc1ccc(-c2csc(Nc3cccnc3)n2)cc1	-3	0.8	16	1	8
CCCC(C(=O)NCC1CCCO1)N(Cc1ccco1)C(=O)CNS(=O)(=O)c1ccccc1 (stereo not given)	0	1	-3	1	0
CCOCCCNC(=O)C1CCC(CNS(=O)(=O)c2ccc(F)cc2)CC1 (stereo not given)	7	1	5	0.9	-7
Cc1ccc(-n2cnnn2)c(S(=O)(=O)N2CCOCC2)c1	-14	0.9	8	1.1	6
O=C(NCC(c1cccnc1)N1CCN(c2ccc(F)cc2)CC1)c1ccc2c(c1)OCO2 (stereo not given)	80*	0.4	64*	0.2	-4
CCOC(=O)C1CCN(C(=O)c2cn(C)c(=O)c3cc(OC)c(OC)cc23)CC1	·	·	·	·	1
O=c1c2c(nc3c(-c4cccc5ccccc45)c[nH]n13)CCC2	69*	0.9	7	0.3	-11
Clc1cccc(OCCn2cncn2)c1Cl	-81	0.2	84*	1.8	3
CCOC(=O)c1cc2sccc2n1CC(=O)O	28	1	3	0.7	3
O=C(CS(=O)(=O)Cc1ccccc1)Nc1nc2c(s1)CCCC2	-3	0.4	56*	1	6
CCOc1ccc(NS(=O)(=O)c2ccc(NC(C)=O)c(OC)c2)cc1	25	0.5	52*	0.7	-1
c1cc(-c2nc3cc(Cc4ccc5oc(-c6ccncc6)nc5c4)ccc3o2)ccn1	51*	0.9	11	0.5	·

Bioassay records from PubChem.
